Screening data deposited in PubChem by several laboratories.
IL1B cytotox = cytotoxicity in IL-1B stimulated HUVEC, primary screen, cytotoxicity control for IL-1B NFkB translocation project, imaging, Hoechst nuclear count, IL-1B stimulus | cell count reduction, % at 2 µM | AID 845, 2007 | HUVEC cell count loss | 0.41% of 94,000 active;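 active = cell count reduction more than 3 SD above the screen-wide mean, cut at about 70% in these data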;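 note: normalized per plate to untreated control cells as the no-loss baseline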
Measles CPE = compounds protecting cells from measles virus cytopathic effect, primary screen, measles RdRp inhibitor project, single point, MLSMR library, absorbance; Measles virus-infected cells, CPE protection; protection (pct of control), % at 4 µM; 1.5% of 140,000 active; in the data active = protection mostly above about 24%, no sharp cut-off; inactive = mostly below about 26%
IL1B NFkB pot = enhancers of NFkB p65 translocation in HUVEC – imaging, IL-1B stimulus, high-content imaging, primary screen; HUVEC IL-1B NFkB p65 nuclear translocation imaging; activation, % at 2 µM; 0.3% of 94,000 active; AID 819, 2007;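 active = activation above 40%, about the mean plus 3 SD, also judged a hit on visual image review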;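 note: percent activation is computed from the nuclear over cytoplasmic p65 intensity ratio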
IL1B NFkB inh = inhibitors of IL-1B driven NFkB p65 nuclear import, primary screen, imaging, HUVEC, IL-1B stimulus, high-content imaging; HUVEC IL-1B NFkB p65 nuclear translocation imaging; inhibition, % at 2 µM; 0.43% of 94,000 active; AID 796, 2007;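 active = inhibition above about 30% together with a positive call from visual inspection of the well image, limit read from the data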;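 note: nuclear over cytoplasmic p65 intensity ratio measured by imaging; 0% = IL-1B stimulated DMSO wells and 100% = unstimulated DMSO wells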
Active calls of the source: *; · = no result given. Hits are enriched below; roughly 2.1% of the tested compounds scored in any of these assays.

SMILES	IL1B cytotox	Measles CPE	IL1B NFkB pot	IL1B NFkB inh
Cc1ccc(CNC(=O)CSCC(=O)O)cc1	2.9	3.5	-2.6	2.6
O=C(Cc1ccccc1)NNC(=S)Nc1ccc(Cl)cc1	·	19.4*	·	·
CCOc1ccc(S(=O)(=O)Nc2cc(C)ccn2)c2ccccc12	-2.9	47.2*	-7.6	7.6
CCOC(=O)c1ccc(CNC(=O)CSc2nnnn2-c2ccc(Cl)cc2)o1	-5.3	42.6*	-3.5	3.5
CCOC(=O)C1=C(C)NC(SCC(=O)Nc2nc(C)cs2)=C(C#N)C1c1cccs1 (stereo not given)	-56.8	13.0	-16.1	16.1
COc1cc(COc2ccc3c(C)c(Cc4ccccc4)c(=O)oc3c2C)cc(OC)c1OC	7.0	28.4*	-15.4	15.4
C=CCOc1nc2c(c(=O)n(C)c(=O)n2C)n1C	85.1*	13.3	1.0	-1.0
Cc1ccc2c3c([nH]c2c1C)-c1nonc1CC3	10.9	43.2*	-8.1	8.1
CC(NC(=O)c1ccccc1NC(=O)c1ccco1)C(=O)O (stereo not given)	19.2	11.0	13.4	-13.4
COC(=O)CSc1nnc(CNC(=O)c2cc(OC)c(OC)c(OC)c2)n1C	78.4*	24.6	-12.5	12.5
O=C(c1ccsc1)N1CCN(C(=O)c2cccs2)CC1	78.4*	5.4	-0.8	0.8
CC(=O)NCCn1c(SCC(=O)NCC2CCCO2)nc2ccccc2c1=O (stereo not given)	-15.0	51.8*	16.7	-16.7
CCN(CC(=O)N1CCN(c2ccccc2)CC1)S(=O)(=O)c1ccc(C)cc1	·	63.0*	·	·
CCCN(CC(=O)Nc1ccccc1C)C(=O)/C=C/c1cccs1	·	22.9	·	·
Cc1ccc(N2C(=O)Nc3ccc(Br)cc3C2(O)C(=O)NCCCN(C)C)cc1C (stereo not given)	·	50.0*	·	·
CCCCn1c(SCC(=O)N2CCOCC2)nnc1-c1ccoc1C	85.8*	17.6	-29.6	29.6
CC(C)CC(=O)NCCCN1CCN(CCCNC(=O)CC(C)C)CC1	-123.3	25.4	3.6	-3.6
Cc1ccc(S(=O)(=O)Nc2ccc(NC(=O)CN3CCCCC3)cc2)cc1	21.6	3.6	-10.9	10.9
CCOC(=O)c1cnn(-c2ccccc2)c1-n1cccc1C(=O)C(=O)Nc1ccc(OC)cc1	94.2*	17.2	9.4	-9.4
CCCCNC(=O)CSc1nc2ccccc2c(=O)n1CCNC(C)=O	-13.7	3.5	5.6	-5.6
COC(=O)c1c(-c2ccc(C(C)(C)C)cc2)csc1NC(=O)C1C2CCC(O2)C1C(=O)O (stereo not given)	·	10.5	·	·
O=C(Nc1ccccc1)c1ccc(S(=O)(=O)N2CCOCC2)cc1	-9.3	14.0	9.7	-9.7
CCN(CC)S(=O)(=O)c1cc(F)ccc1OC	77.2*	29.9	-6.5	6.5
CCC(OC(=O)C(NC(=O)c1ccccc1)c1ccccc1)C(=O)Nc1cc(C)on1 (stereo not given)	-5.0	47.0*	-8.0	8.0
COc1cc(COc2ccc3c(C)c(Cc4ccccc4)c(=O)oc3c2)cc(OC)c1OC	-18.6	16.0	0.5	-0.5
SMILES	IL1B cytotox	Measles CPE	IL1B NFkB pot	IL1B NFkB inh
O=C(N/N=C/C=C/c1ccccc1[N+](=O)[O-])c1cc(-c2cccnc2)nc2ccccc12	·	22.8	·	·
CCCCC(CC)C(=O)NCCCN1CCN(CCCNC(=O)C(CC)CCCC)CC1 (stereo not given)	·	35.9*	·	·
CC(C)OC(=O)C1CC=CCC1C(=O)Nc1ccc(Cl)cc1 (stereo not given)	6.7	20.8	-0.7	0.7
CCCSc1nc2c(cnn2-c2ccc(C)c(C)c2)c(=O)[nH]1	1.3	8.9	-1.1	1.1
N#CCCCSc1nnc(-c2ccc(Cl)cc2)n1-c1ccccc1	6.6	3.8	-8.5	8.5
Cc1cc(Oc2ccc(C#N)cc2)nc(N2CCOCC2)n1	-16.1	6.9	-37.0	37.0*
COC(=O)CSc1nnc(CNC(=O)c2ccccc2OC)n1C	-6.0	3.6	-4.5	4.5
COc1ccccc1-c1nnc(SCC(=O)OC(C)C)o1	13.9	30.7	-1.4	1.4
Cc1ccc(-n2c(=O)cc(NCc3cccnc3)[nH]c2=O)cc1	-19.9	5.8	11.2	-11.2
Cc1cccc(C(C)C)c1NC(=O)C1CN(S(=O)(=O)c2ccccc2)CCN1S(=O)(=O)c1ccccc1 (stereo not given)	·	10.4	·	·
COc1ccc(CC(=O)Nc2nc(-c3cccnc3)cs2)cc1	·	34.8*	·	·
Cc1cc(C)c(S(=O)(=O)N(CC(=O)N2CCOCC2)C2CCCCC2)c(C)c1	75.4*	9.4	-6.9	6.9
CC1CCC(NC(=O)C2CCN(C(=O)NC3CCCCC3)CC2)CC1 (stereo not given)	6.5	7.6	4.3	-4.3
CC(C)(C)Cc1nnc(NS(=O)(=O)c2ccc(F)cc2)s1	-7.6	6.4	98.4*	-98.4
